From publication PMC5540273 (PLoS ONE, 2017) come the findings set out here.

SMILES strings stand for the structures. Read-outs that look alike come from different tables or passages of the source.

Among the test systems are NDR2; NEK10; NEK11; NEK1; NEK2; NEK3; NEK4; NEK5; NEK6; NEK7; NEK9; NLK; PAK1; PAK2; PAK3; PAK4.
Common to all, as to conditions: n = 1
For the next test, the system named is T1, NDR1.
T1 construct: gene STK38

The subject of another test is T2, NIK.
T2 construct: gene MAP3K14

A further test deals with T3, NIM1.
T3 construct: gene MGC42105

In the next test the test system is T4, OSR1.
T4 construct: gene OXSR1

[1] abbreviates: concentration: 1 μM, replicates: in singlicate.
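Also: KINOMEscan kinase panel screen.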

In the case of `Cc1ccc(NC(=O)Nc2cccc(C(F)(F)F)c2)cc1` [GSK955403], the “%Inh” value in the test on NDR1 (1 µM) stood at 15%; with NDR2 (1 µM), 17%; in the test with NEK10 (1 µM), 24%; in the test with NEK11 (1 µM) it was 0%; in the test with NEK1 (1 µM) it was 7%; in the test on NEK2 (1 µM), 3%. Besides, the “%Inh” value with NEK3 (1 µM) turned out to be 5%; in the test on NEK4 (1 µM), 0%; in the test on NEK5 (1 µM), 0%; with NEK6 (1 µM), 0%; in the test on NEK7 (1 µM), 0%; with NEK9 (1 µM), 0%. Moreover, the “%Inh” value was determined as 8% in the test on NIK (1 µM); 0% with NIM1 (1 µM); 15% in the test with NLK (1 µM); 0% with OSR1 (1 µM); 24% with PAK1 (1 µM); 5% in the test with PAK2 (1 µM). The “%Inh” value in the test with PAK3 (1 µM) amounted to 0%; in the test with PAK4 (1 µM) it was 4%.

For `CCn1c(-c2ccccn2)nc2cnccc21` [SB-736398], the “%Inh” value with NDR1 (setting [1]) is given as 6%; with NDR2 (setting [1]), 0%; with NEK10 (setting [1]) it was 26%; with NEK11 (setting [1]), 39%; in the test with NEK1 (setting [1]), 100%; in the test with NEK2 (setting [1]), 0%. Further, the “%Inh” value in the test on NEK3 (setting [1]) is listed as 12%; in the test on NEK4 (setting [1]), 10%; in the test on NEK5 (setting [1]), 0%; with NEK6 (setting [1]) it was 0%; in the test with NEK7 (setting [1]), 0%; in the test with NEK9 (setting [1]), 0%. Moreover, the “%Inh” value with NIK (setting [1]) came out at 24%; in the test on NIM1 (setting [1]), 34%; in the test with NLK (setting [1]), 0%; in the test on OSR1 (setting [1]) it was 0%; in the test on PAK1 (setting [1]) it was 22%; in the test with PAK2 (setting [1]), 24%. The figures for the “%Inh” value with PAK3 (setting [1]) and in the test on PAK4 (setting [1]) were 31% and 0%, respectively.

For `Cc1nnc(-c2ccc3occ(-c4ccc(S(C)=O)cc4)c3c2)[nH]1` (centres unmarked), the “%Inh” value is recorded as 1% in the test on NDR1 (setting [1]); 0% in the test with NDR2 (setting [1]); 0% in the test on NEK10 (setting [1]); 0% in the test with NEK11 (setting [1]); 0% in the test on NEK1 (setting [1]); 11% with NEK2 (setting [1]). Besides, the “%Inh” value is listed as 11% in the test with NEK3 (setting [1]); 0% in the test with NEK4 (setting [1]); 1% with NEK5 (setting [1]); 8% in the test with NEK6 (setting [1]); 22% in the test on NEK7 (setting [1]); 25% with NEK9 (setting [1]). The “%Inh” value in the test with NIK (setting [1]) stood at 0%; in the test with NIM1 (setting [1]) it was 0%; with NLK (setting [1]) it was 17%; in the test with OSR1 (setting [1]), 6%; in the test with PAK1 (setting [1]), 28%; with PAK2 (setting [1]), 36%. Further, the results for the “%Inh” value with PAK3 (setting [1]) and with PAK4 (setting [1]) were 17% and 8%, respectively.

`CS(=O)(=O)c1ccc(-c2nc3n(c2-c2ccncc2)CCC3)cc1` [SKF-105942]: the “%Inh” value in the test on NDR1 (setting [1]) is given as 19%; in the test with NDR2 (setting [1]) it was 0%; in the test on NEK10 (setting [1]) it was 17%; with NEK11 (setting [1]), 0%; with NEK1 (setting [1]), 0%; in the test on NEK2 (setting [1]), 15%. The “%Inh” value with NEK3 (setting [1]) worked out at 58%; in the test with NEK4 (setting [1]) it was 22%; in the test on NEK5 (setting [1]), 1%; with NEK6 (setting [1]) it was 0%; in the test with NEK7 (setting [1]), 0%; with NEK9 (setting [1]) it was 0%. Moreover, the “%Inh” value was 3% in the test with NIK (setting [1]); 17% in the test with NIM1 (setting [1]); 0% with NLK (setting [1]); 0% in the test with OSR1 (setting [1]); 19% with PAK1 (setting [1]); 26% in the test with PAK2 (setting [1]). Also, the “%Inh” value in the test with PAK3 (setting [1]) and with PAK4 (setting [1]) was 0% each time.

For `O=C(Nc1ccc2c(c1)OCO2)NC1CCN(c2ccnc(Nc3ccc(F)cc3)n2)C1` (centres unmarked) [GSK1379724], the “%Inh” value with NDR1 (setting [1]) stood at 0%; in the test on NDR2 (setting [1]), 0%; in the test on NEK10 (setting [1]), 11%; with NEK11 (setting [1]) it was 0%; in the test with NEK1 (setting [1]), 0%; in the test on NEK2 (setting [1]) it was 0%. Besides, the “%Inh” value in the test on NEK3 (setting [1]) turned out to be 17%; with NEK4 (setting [1]) it was 20%; in the test on NEK5 (setting [1]) it was 25%; in the test on NEK6 (setting [1]) it was 0%; with NEK7 (setting [1]) it was 0%; in the test with NEK9 (setting [1]) it was 0%. Besides, the “%Inh” value with NIK (setting [1]) was found to be 0%; with NIM1 (setting [1]), 46%; with NLK (setting [1]), 12%; in the test with OSR1 (setting [1]), 0%; with PAK1 (setting [1]), 18%; in the test on PAK2 (setting [1]) it was 37%. In addition, the “%Inh” value in the test with PAK3 (setting [1]) and in the test with PAK4 (setting [1]) was 0% in each case.

For `Cl.c1ccc(-c2n[nH]cc2-c2ccnc(-c3ccc(CN4CCOCC4)cc3)c2)nc1` [GW776245], the “%Inh” value in the test with NDR1 (setting [1]) stood at 14%; in the test on NDR2 (setting [1]) it was 31%; with NEK10 (setting [1]), 0%; in the test on NEK11 (setting [1]) it was 0%; in the test on NEK1 (setting [1]), 0%; in the test with NEK2 (setting [1]) it was 21%. Further, the “%Inh” value was determined as 14% in the test on NEK3 (setting [1]); 0% with NEK4 (setting [1]); 6% in the test on NEK5 (setting [1]); 22% in the test on NEK6 (setting [1]); 0% with NEK7 (setting [1]); 0% in the test with NEK9 (setting [1]). The “%Inh” value with NIK (setting [1]) turned out to be 0%; in the test on NIM1 (setting [1]) it was 0%; with NLK (setting [1]), 0%; with OSR1 (setting [1]), 0%; with PAK1 (setting [1]), 6%; with PAK2 (setting [1]), 14%. The “%Inh” value in the test with PAK3 (setting [1]) is 10%; in the test with PAK4 (setting [1]), 16%.

Regarding `COC(=O)c1c(-c2ccccc2)c2cc(OC)ccc2c(=O)n1Cc1ccccc1`, the “%Inh” value in the test with NDR1 (setting [1]) is listed as 0%; in the test on NDR2 (setting [1]), 3%; with NEK10 (setting [1]), 0%; in the test on NEK11 (setting [1]), 0%; in the test on NEK1 (setting [1]), 7%; with NEK2 (setting [1]), 9%. The “%Inh” value is on record as 16% in the test with NEK3 (setting [1]); 11% with NEK4 (setting [1]); 0% in the test on NEK5 (setting [1]); 0% in the test with NEK6 (setting [1]); 0% in the test with NEK7 (setting [1]); 7% in the test on NEK9 (setting [1]). Moreover, the “%Inh” value in the test on NIK (setting [1]) was found to be 0%; in the test with NIM1 (setting [1]) it was 0%; with NLK (setting [1]), 0%; in the test with OSR1 (setting [1]) it was 0%; with PAK1 (setting [1]), 31%; with PAK2 (setting [1]), 27%. Moreover, the results for the “%Inh” value with PAK3 (setting [1]) and in the test with PAK4 (setting [1]) were 44% and 9%, respectively.

In the case of `Nc1nc(-c2nccs2)c(-c2ccnc3ccccc23)s1` [GW693542], the “%Inh” value was determined as 17% with NDR1 (setting [1]); 30% in the test with NDR2 (setting [1]); 19% in the test with NEK10 (setting [1]); 12% in the test with NEK11 (setting [1]); 0% in the test on NEK1 (setting [1]); 0% with NEK2 (setting [1]). Further, the “%Inh” value with NEK3 (setting [1]) is listed as 4%; with NEK4 (setting [1]), 0%; in the test on NEK5 (setting [1]), 3%; in the test on NEK6 (setting [1]), 0%; in the test on NEK7 (setting [1]), 0%; with NEK9 (setting [1]) it was 12%. Also, the “%Inh” value in the test on NIK (setting [1]) turned out to be 0%; in the test with NIM1 (setting [1]) it was 5%; in the test on NLK (setting [1]), 38%; with OSR1 (setting [1]), 6%; in the test with PAK1 (setting [1]) it was 0%; in the test with PAK2 (setting [1]), 1%. Besides, the “%Inh” value in the test on PAK3 (setting [1]) was 9%; with PAK4 (setting [1]), 0%.

As for `Cc1cccc(-c2nc(C)cc(Nc3ccncc3)n2)n1` [GSK257997], the “%Inh” value in the test with NDR1 (setting [1]) came out at 7%; with NDR2 (setting [1]), 0%; in the test with NEK10 (setting [1]), 27%; in the test with NEK11 (setting [1]), 0%; in the test with NEK1 (setting [1]) it was 0%; in the test with NEK2 (setting [1]), 0%. Moreover, the “%Inh” value in the test with NEK3 (setting [1]) was 0%; in the test with NEK4 (setting [1]), 0%; in the test with NEK5 (setting [1]), 20%; with NEK6 (setting [1]) it was 0%; with NEK7 (setting [1]) it was 0%; in the test on NEK9 (setting [1]), 46%. In addition, the “%Inh” value in the test on NIK (setting [1]) was 10%; in the test with NIM1 (setting [1]), 6%; in the test on NLK (setting [1]), 30%; in the test with OSR1 (setting [1]) it was 10%; in the test on PAK1 (setting [1]), 44%; in the test on PAK2 (setting [1]), 41%. Further, the “%Inh” value with PAK3 (setting [1]) amounted to 32%; in the test with PAK4 (setting [1]), 23%.

As for `COc1cc2nccc(Nc3ccc(NC(=O)c4ccc(C)cc4)c(O)c3)c2cc1OC.Cl` [GW440132], the “%Inh” value in the test on NDR1 (setting [1]) was 0%; in the test on NDR2 (setting [1]), 0%; in the test with NEK10 (setting [1]), 0%; with NEK11 (setting [1]), 0%; with NEK1 (setting [1]), 2%; with NEK2 (setting [1]), 0%. The “%Inh” value with NEK3 (setting [1]) is listed as 0%; with NEK4 (setting [1]), 0%; with NEK5 (setting [1]), 14%; in the test with NEK6 (setting [1]) it was 0%; in the test on NEK7 (setting [1]), 0%; in the test with NEK9 (setting [1]), 14%. Besides, the “%Inh” value in the test with NIK (setting [1]) is 15%; in the test with NIM1 (setting [1]), 7%; in the test on NLK (setting [1]), 0%; in the test with OSR1 (setting [1]), 17%; in the test on PAK1 (setting [1]) it was 0%; with PAK2 (setting [1]), 0%. In addition, the “%Inh” value with PAK3 (setting [1]) stood at 22%; with PAK4 (setting [1]) it was 0%.
